In the library only some 17% were active in any assay of this set; here they are far more common.
ClpP mod – qHTS Assay for Activators of ClpP; hit rate 1.9% among 340,000; Potency, µM (top dose mostly 57.5 µM), inactives show at the top dose activity change, negative = active; ATP-dependent Clp protease proteolytic subunit (Bacillus subtilis (strain 168)), P80244; purified B. subtilis ClpP, FRET peptide cleavage, 20 min; active means well fitted falling curve with a large enough effect; inconclusive means small, poorly fitted or top-dose-only effect; inactive means no such curve, though single readings can be large or run the other way; further: the source files actives as falling curves though it sought activators and does not explain the sign; nearly all actives have a fitted effect of over 65% in size
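Purified B. subtilis ClpP, 10 microg/mL final in Tris/HCl pH8 with KCl, BSA, glycerol and Tween-20, cleaved an Abz/nitrotyrosine-quenched decapeptide. Fluorescence (ex 320, em 430) was read at 0 and 20 min at room temperature. Delta was normalized to 5.8 microM ADEP and DMSO/no-enzyme controls.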
TDP1 block – qHTS Assay for Inhibitors of Tyrosyl-DNA Phosphodiesterase (TDP1); hit rate 0.28% among 350,000; recombinant TDP1, AlphaScreen DNA substrate cleavage; Tyrosyl-DNA phosphodiesterase 1 (Homo sapiens), Q9NUW8; Potency, µM (top dose mostly 130 µM), inactives show at the highest dose activity change, negative = inhibition, most hits filed as inhibitors; further: on the % scale 0 is the no-effect control and ±100 the full control effect; nearly all actives have a fitted effect of over 40% in size
Target sequence (Q9NUW8 whole entry, looked up): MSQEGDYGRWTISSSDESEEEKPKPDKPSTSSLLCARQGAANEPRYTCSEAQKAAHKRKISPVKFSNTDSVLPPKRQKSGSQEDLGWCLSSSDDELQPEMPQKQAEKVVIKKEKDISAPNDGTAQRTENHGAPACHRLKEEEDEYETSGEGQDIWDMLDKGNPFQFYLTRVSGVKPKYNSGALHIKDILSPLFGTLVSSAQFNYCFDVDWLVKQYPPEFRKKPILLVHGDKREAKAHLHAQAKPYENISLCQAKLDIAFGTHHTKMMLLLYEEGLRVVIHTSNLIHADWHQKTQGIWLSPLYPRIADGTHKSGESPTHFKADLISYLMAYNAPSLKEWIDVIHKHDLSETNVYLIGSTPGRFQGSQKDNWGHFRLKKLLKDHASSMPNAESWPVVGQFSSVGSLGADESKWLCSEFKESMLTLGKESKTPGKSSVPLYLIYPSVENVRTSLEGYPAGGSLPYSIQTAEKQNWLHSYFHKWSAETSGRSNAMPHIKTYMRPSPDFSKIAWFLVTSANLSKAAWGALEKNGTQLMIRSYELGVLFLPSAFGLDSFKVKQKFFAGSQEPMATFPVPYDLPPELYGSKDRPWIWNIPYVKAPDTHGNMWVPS
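AlphaScreen read-out: signal falls as enzyme removes the 3' tyrosine-FITC from a 5'-biotinylated DNA oligo (15 nM, 5 min, RT). Enzyme was E. coli-made recombinant Tdp1 at 1 nM, exposed to compound for 15 min beforehand; beads 10 ug/ml, 10 min.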
DT40 TDP1 no CPT – qHTS for Inhibitors of human tyrosyl-DNA phosphodiesterase 1 (TDP1): qHTS in cells in absence of CPT. hit rate 15% among 420,000. Potency, µM (top dose mostly 46.2 µM), without a hit: at the top dose activity change, negative = growth inhibition, hits mostly inhibitors. DT40 Tdp1-/- hTDP1 cells, no CPT, ATP luminescence, 48 h. AID 686978, 2013; further: on the % scale 0 is the no-effect control and ±100 the full control effect; nearly all actives have a fitted effect of over 55% in size
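Chicken DT40 Tdp1-/- cells complemented with human TDP1, screened without camptothecin (DMSO vehicle only), 400 cells/well. Compounds pin-transferred, cells incubated at 37 °C for at least 48 hr. Growth read as ATP-dependent luminescence (CellTiter-Glo, 30 min at RT).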
DT40 TDP1 CPT – qHTS for Inhibitors of human tyrosyl-DNA phosphodiesterase 1 (TDP1): qHTS in cells in presence of CPT | Potency, µM (highest dose often 46.2 µM), without a hit: at the highest dose activity change, negative = growth inhibition, usual class: inhibitors | hit rate 12% among 420,000 | chicken DT40 Tdp1-/-;hTDP1 cells + 20 nM CPT, ATP luminescence, 48 h; further: on the % scale 0 is the no-effect control and ±100 the full control effect; nearly all actives have a fitted effect of over 55% in size
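Chicken DT40 Tdp1-/- cells stably complemented with human TDP1 were seeded at 400 cells/well in medium containing 20 nM camptothecin, exposed to pin-transferred compounds, and grown at 37 °C for at least 48 hr. Viability was read as ATP luminescence.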
An asterisk follows results filed as active; [ ] = dose if it differs, or a comment. Unless noted, the call rests on the fitted dose curve; in most records, active means well fitted curve in the direction sought with a large enough effect; inconclusive means small, poorly fitted or top-dose-only effect, or another doubt; inactive means no such curve, though single readings can be large; an effect the other way counts as inactive or inconclusive. Potency means the concentration at half of the fitted maximal effect.

O=C(CSc1nc2[nH]c(=O)cc(O)c2s1)Nc1nccs1 was read as ClpP mod 32µM*, TDP1 block 1%, DT40 TDP1 no CPT -4% and DT40 TDP1 CPT -6%.
For CCC(Oc1ccccc1C)C(=O)N1CCCN(C)CC1 (stereo not given) the results were ClpP mod 0%, TDP1 block 2%, DT40 TDP1 no CPT 0% and DT40 TDP1 CPT 24%.
For COc1cc(NC(=O)CN2C(=O)c3ccccc3Sc3ccc(C(=O)N4CCCC4)cc32)cc(OC)c1 the results were ClpP mod -2%, TDP1 block 2%, DT40 TDP1 no CPT inconclusive and DT40 TDP1 CPT 1%.
For CC(=O)Nc1c(C)nn(-c2ccccc2)c1N1CCC(C(=O)Nc2ccc(C)cc2Cl)CC1 the results were ClpP mod 0%, TDP1 block 3%, DT40 TDP1 no CPT inconclusive and DT40 TDP1 CPT inconclusive.
`CCCCN(C(=O)CSc1nn(-c2ccc(F)cc2)c(=S)s1)c1c(N)n(CCCC)c(=O)[nH]c1=O` gave TDP1 block 2%, DT40 TDP1 no CPT 29µM* and DT40 TDP1 CPT inconclusive.
Screening CCc1nc2ccc(C(=O)N(C)CC(=O)Nc3ccc(F)c(F)c3F)cc2nc1CC returned ClpP mod 1%, TDP1 block -3%, DT40 TDP1 no CPT inconclusive and DT40 TDP1 CPT inconclusive.
`Cc1ccc(-c2onc(C)c2C)cc1S(=O)(=O)NCc1ccco1` gave ClpP mod 0%, TDP1 block 8%, DT40 TDP1 no CPT inconclusive and DT40 TDP1 CPT 23µM*.
Screening CCc1cccc(C)c1NC(=O)CN(C)Cc1ccccc1F returned ClpP mod -4%, TDP1 block 1%, DT40 TDP1 no CPT 16µM* and DT40 TDP1 CPT 15µM*.
For COc1ccc(-c2csc(-n3ncc(C(=O)O)c3C(F)(F)F)n2)cc1 the results were ClpP mod -10%, DT40 TDP1 no CPT -7% and DT40 TDP1 CPT -3%.
CCOc1ccc(Nc2cc(C)nc(-n3nc(C)cc3C)n2)cc1 was read as ClpP mod 1%, TDP1 block 4%, DT40 TDP1 no CPT 0.58µM* and DT40 TDP1 CPT 0.46µM*.
CCOCCn1c(CN2CCC(Cc3ccccc3)CC2)nc2c1c(=O)n(C)c(=O)n2C was read as ClpP mod 0%, TDP1 block 6%, DT40 TDP1 no CPT 11µM* and DT40 TDP1 CPT 18µM*.
`CN(CC(=O)Nc1ccc(Cl)cc1F)C1=NS(=O)(=O)c2ccccc21` gave ClpP mod 2%, TDP1 block 0%, DT40 TDP1 no CPT -19% and DT40 TDP1 CPT 9%.
Screening O=C(N/N=C/c1ccc([N+](=O)[O-])cc1)c1cc(C2CC2)nc2ccccc12 returned ClpP mod 1%, DT40 TDP1 no CPT 7.3µM* and DT40 TDP1 CPT 9.2µM*.
For CN(C1CCCCC1)S(=O)(=O)c1ccc(NC(=O)C2CCCCC2)cc1 the results were ClpP mod 0%, TDP1 block 5%, DT40 TDP1 no CPT 21µM* and DT40 TDP1 CPT 16µM*.
Cc1ccsc1C(=O)N1CCCC(C(=O)c2cc(F)ccc2F)C1 (stereo not given) was read as ClpP mod 1%, DT40 TDP1 no CPT 23µM* and DT40 TDP1 CPT inconclusive.
For O=S1(=O)CCN2C=C(Br)C=C(Br)C2=N1 the results were ClpP mod 25µM*, TDP1 block -2%, DT40 TDP1 no CPT -2% and DT40 TDP1 CPT -6%.
COc1cc(/C=N/NC(=O)c2cccnc2)ccc1OCC(=O)Nc1ccccc1Cl was read as ClpP mod -22%, TDP1 block -1%, DT40 TDP1 no CPT -25% and DT40 TDP1 CPT -18%.
`O=C(Nc1cccc(NC(=O)c2cccc(F)c2)n1)c1cccc(F)c1` gave ClpP mod -5%, DT40 TDP1 no CPT 21µM* and DT40 TDP1 CPT inconclusive.
Cc1ccc(Cn2nnc3c(=O)n(CC(=O)N4CCN(c5ccccc5)CC4)cnc32)cc1 was read as ClpP mod -6%, TDP1 block 7%, DT40 TDP1 no CPT inconclusive and DT40 TDP1 CPT 21µM*.
O=C1CC[C@H](C(=O)N[C@@H]2C[C@H]2c2ccccc2)N1 was read as TDP1 block 4%.
Screening Cc1cc(N2CCN(C(=O)Oc3ccc([N+](=O)[O-])cc3)CC2)c2ccccc2n1 returned ClpP mod -1%, DT40 TDP1 no CPT 18µM* and DT40 TDP1 CPT inconclusive.
For OC[C@@H]1OC(O)[C@@H](O)[C@H](O)[C@@H]1O (stereo not given in full) the results were TDP1 block 6%.
`Clc1ccc2nc(C3CCN(Cc4nnnn4C4CCCCC4)CC3)[nH]c2c1` gave ClpP mod -3%, TDP1 block -1%, DT40 TDP1 no CPT inconclusive and DT40 TDP1 CPT inconclusive.
`Cc1cc(=O)c(C(=O)Nc2cccc(C(=O)NC3CC3)c2)nn1-c1ccccc1` gave ClpP mod 1%, DT40 TDP1 no CPT -21% and DT40 TDP1 CPT -11%.
`COc1cc(-c2nnc(-c3cccnc3)o2)cc(OC)c1OC` gave ClpP mod -4%, TDP1 block 6%, DT40 TDP1 no CPT -3% and DT40 TDP1 CPT inconclusive.
Screening CN1CCN(C2Cc3ccccc3Sc3ccc(S)cc32)CC1 (stereo not given) returned TDP1 block 16%.
Screening COc1cccc(CNC(=O)c2cccc(-n3c(C)nc4cccnc43)c2C)c1 returned ClpP mod -2%, TDP1 block 3%, DT40 TDP1 no CPT inconclusive and DT40 TDP1 CPT 21µM*.
Cc1ccc(/C=N/NC(=O)c2cc(C)oc2C)cc1 was read as TDP1 block 7%, DT40 TDP1 no CPT 16µM* and DT40 TDP1 CPT 23µM*.
Screening CSCC[C@H]1COC[C@@H](Cc2ccccc2)N1c1ccccc1 returned ClpP mod 0%, DT40 TDP1 no CPT -27% and DT40 TDP1 CPT -29%.
`CCN1C(=O)C(CC(=O)Nc2ccc(OC)cc2)N(CCCN2CCN(c3ccc(F)cc3)CC2)C1=S` (stereo not given) gave ClpP mod 1%, TDP1 block 7%, DT40 TDP1 no CPT 13µM* and DT40 TDP1 CPT 23µM*.
For C/C(=N\NC(=S)Nc1cccc(C)c1)c1cccc(N)c1 the results were ClpP mod -15%, TDP1 block 7%, DT40 TDP1 no CPT 0.92µM* and DT40 TDP1 CPT 0.92µM*.

Screening data deposited in PubChem by National Center for Advancing Translational Sciences (NCATS).
